From PubChem BioAssay AID1159580 (chemical genetic matrix, 2015)
Hit rate of the full screen: of about 5,500 compounds, about 2,000 (36%) were called active. Another 18% or so got no clear call; they are omitted. Rule as the data show it: active = normalized growth mostly below about 0.91 (no sharp cut-off); inconclusive = no clear call, values can overlap the other calls; inactive = mostly above about 0.92. Some of the results follow.

Assay: chemical genetic growth profiling, strain panel (AID 1159580);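 also: tested at 20 µM; growth read once vehicle control cultures reached saturation at 30 °C; 1 = growth at the plate median or of vehicle wells; lower values mean less growth of the strain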
Details: S. cerevisiae deletion strains, growth OD
[1] = locus YAL040C, strain CLN3, hits give low values
[2] = locus YCL061C, strain MRC1 (second series), hits give low values
[3] = locus YDR363W, strain ESC2, hits give low values
[4] = locus YER002W, strain NOP16, hits give low values
[5] = locus YJR075W, strain HOC1, hits give low values
[6] = locus YNL128W, strain TEP1, hits give low values
[7] = locus YNL175C, strain NOP13, hits give low values
[8] = locus YNL197C, strain WHI3, hits give low values
[9] = locus YNL224C, strain SQS1, hits give low values
[10] = locus YNL322C, strain KRE1, hits give low values
[11] = locus YOR083W, strain WHI5 (second series), hits give low values
[12] = locus YPL055C, strain LGE1, hits give low values

Measured: normalized growth

CN(C)S(=O)(=O)c1ccc2c(c1)/C(=C/c1cc3c([nH]1)CCCC3)C(=O)N2
inactive: [1] 1.07 | [2] 0.995 | [3] 0.983 | [4] 0.983 | locus YGR229C, strain SMI1, hits give low values 0.972 | [5] 1.01 | locus YMR307W, strain GAS1, hits give low values 0.996 | [6] 0.982 | locus YNL153C, strain GIM3, hits give low values 0.977 | [7] 0.976 | [8] 0.995 | [9] 0.983 | [10] 0.983 | [11] 1 | [12] 0.985

OCCN1CCN(CC/C=C2/c3ccccc3Sc3ccc(C(F)(F)F)cc32)CC1
active: [12] 0.87
inactive: [1] 1.04 | [2] 0.973 | [3] 0.923 | [4] 1.01 | locus YGR078C, strain PAC10, hits give low values 0.975 | [5] 0.942 | [6] 1.02 | [7] 1.07 | [8] 1.02 | [9] 1.05 | [10] 0.974 | [11] 0.887
